POLH inh – qHTS for Inhibitors of Polymerase Eta; 390,000 tested, 1.2% active; Potency, µM (highest dose often 114 µM), most hits filed as inhibitors; recombinant Pol eta, fluorescent DNA replication assay; DNA polymerase eta (Homo sapiens), Q9Y253
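Pol eta (10 nM) was preincubated with compounds for 15 min at room temperature, after which fluorescent replication substrate (50 nM final) was added to start the reaction. Fluorescence was read kinetically at 0 and 10 min.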
POLB inh – qHTS Assay for Inhibitors of DNA Polymerase Beta; P06746; Pol beta primer extension/strand displacement, fluorescence kinetic; Potency, µM (top dose mostly 114 µM), usual class: inhibitors; 340,000 tested, 1.3% active
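Preincubation: enzyme (10 nM) with compound, 15 min, RT. Reaction: substrate added to 50 nM final. Reads: 0 and 10 min. Analysis: normalized, Hill fit.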
POLI inh – qHTS for Inhibitors of Polymerase Iota. 390,000 tested, 1% active. Potency, µM (top dose mostly 115 µM), hits mostly inhibitors. Pol iota fluorescent replication assay, 10 min. DNA polymerase iota (Homo sapiens), Q9UNA4
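Fluorescent replication assay read twice, at 0 min and 10 min after adding 50 nM (final) substrate. Enzyme (10 nM) and compounds were first incubated 15 min at room temperature; enzyme-free buffer wells were negative controls.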
POLK inh – qHTS for Inhibitors of Polymerase Kappa | Potency, µM (series often up to 107 µM), actives largely listed as inhibitors | AID 588579, 2011 | 400,000 tested, 0.53% active | purified Pol kappa, fluorescent DNA synthesis assay, 10 min | DNA polymerase kappa (Homo sapiens), Q9UBT6
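First, compounds were pin-transferred onto 10 nM Pol kappa. After 15 min at room temperature, substrate was added to 50 nM final. Fluorescence was then measured kinetically at 0 and 10 min.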
GLS inh – qHTS for Inhibitors of Glutaminase (GLS); Glutaminase kidney isoform, mitochondrial (Homo sapiens), O94925; GLS enzymatic activity, qHTS titration; Potency, µM (doses to about 45.5 µM), hits mostly inhibitors; 410,000 tested, 0.21% active
Target sequence (O94925 whole entry, looked up, canonical isoform): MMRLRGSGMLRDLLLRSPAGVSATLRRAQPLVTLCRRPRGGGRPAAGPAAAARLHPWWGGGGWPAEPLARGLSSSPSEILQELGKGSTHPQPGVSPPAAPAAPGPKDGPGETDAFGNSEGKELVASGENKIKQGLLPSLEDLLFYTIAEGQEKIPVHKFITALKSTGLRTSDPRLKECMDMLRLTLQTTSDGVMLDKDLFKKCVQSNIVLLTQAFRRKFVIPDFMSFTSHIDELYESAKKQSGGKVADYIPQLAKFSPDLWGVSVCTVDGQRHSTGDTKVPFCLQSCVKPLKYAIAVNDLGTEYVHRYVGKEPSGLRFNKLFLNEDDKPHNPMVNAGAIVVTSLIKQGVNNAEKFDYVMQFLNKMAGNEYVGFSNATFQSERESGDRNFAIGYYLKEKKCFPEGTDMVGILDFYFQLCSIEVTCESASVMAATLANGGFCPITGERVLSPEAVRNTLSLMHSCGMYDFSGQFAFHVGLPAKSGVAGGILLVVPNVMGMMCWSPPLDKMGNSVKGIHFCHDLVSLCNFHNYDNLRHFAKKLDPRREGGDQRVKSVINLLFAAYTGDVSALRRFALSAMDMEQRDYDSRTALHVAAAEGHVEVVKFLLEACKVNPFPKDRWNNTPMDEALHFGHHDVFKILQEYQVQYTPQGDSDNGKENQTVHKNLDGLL
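Compounds were pin-transferred onto hKGA, after which L-glutamine (1 mM solution) and a detection mix of glutamate oxidase, HRP and Amplex Red were added. Initial and 30 min RT fluorescence reads were collected.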
KAT2A inh – qHTS Assay for Inhibitors of GCN5L2. Potency, µM (titrated, usually from 58.9 µM), hits mostly inhibitors. GCN5L2 HAT assay, ThioGlo1 CoA-SH fluorescence. 390,000 tested, 0.21% active. AID 504327, 2011. Histone acetyltransferase KAT2A (Homo sapiens), Q92830
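GCN5L2 (20nM final) in 50mM HEPES, 0.1mM EDTA pH 7.5, 0.01% Tween-20 was preincubated 15 min at room temperature with compound, then given ThioGlo1 (50uM), H3(1-25) peptide (75uM) and acetyl-CoA (70uM); CoA-thiol fluorescence (Ex340/Em540) was read at 0 and 20 min.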
A number is an active result; – = inactive; ? = inconclusive; · = not tested or not shown; [ ] = remark or other dose. Most compounds without a hit are left out; they make up all but 2.4% or so of the library. Calls follow the shape of the dose curve; as a rule, active = well fitted inhibition curve with a large enough effect; inconclusive = small, poorly fitted or top-dose-only effect, or another doubt; inactive = no such curve, though single readings can be large or run the other way.

SMILES | POLH inh | POLB inh | POLI inh | POLK inh | GLS inh | KAT2A inh
C=C[C@H](CC(C)C)N(Cc1ccccc1)S(=O)(=O)N(Cc1ccccc1)[C@H](C=C)CC(C)C | · | · | – | – | · | ·
O=C(O)c1ccc(CSc2nc(-c3ccccc3)cc(C(F)(F)F)n2)cc1 | – | – | – | – | – | –
O=C(/C=C/c1ccc(Br)o1)Nc1nccs1 | ? | ? | 20µM | ? | – | –
CC1CCN(Cc2c(O)ccc3c2O/C(=C\c2ccco2)C3=O)CC1 | 56.2µM | 11.2µM | ? | ? | – | –
COc1cc(C2C(C#N)=C(N)Oc3n[nH]c(C)c32)cc2c1OCO2 (stereo unspecified) | 16µM | ? | ? | ? | – | –
Cc1ccc(-c2nn(-c3ccccc3)cc2C(=O)O)o1 | · | 16µM | · | · | · | ?
CCOc1ccccc1N1CC(C(=O)N(CC)C2CCS(=O)(=O)C2)CC1=O (stereo unspecified) | 50µM | · | ? | – | – | –
COC(=O)C1=C[C@@H](C(=O)OC)[C@@H]2C3=C(C(=O)C2(C)C)[C@H](c2ccccc2)[C@@H]2C(=O)N(c4ccccc4)C(=O)[C@@H]2[C@@H]3C1 | · | · | – | – | · | ·
COc1cc(NCc2ccc3nc(N)nc(N)c3c2C)cc(OC)c1OC | · | · | · | ? | – | –
O=C(c1ccc(Br)cc1)C(CN1CCOCC1)c1ccccc1 (stereo unspecified) | – | – | 20µM | – | – | –
Cc1ccc(C)n1NC(=O)c1ccco1 | – | ? | ? | – | – | –
COc1ccc2c(c1)N(C)/C(=C/c1cccc[n+]1C)S2 | – | 40µM | ? | – | – | –
COc1ccc(C(c2c(C)n(C)n(-c3ccccc3)c2=O)c2c(C)n(C)n(-c3ccccc3)c2=O)cc1O | – | – | – | – | – | –
CC12CCC(C[N+](C)(CCC[N+](C)(C)C)C1)C2(C)C (stereo unspecified) | · | · | · | –[19.4 µM] | – | 22µM
COc1cc(O)c(CC=C(C)C)c(O)c1C(=O)CCc1ccc(O)cc1 | – | – | – | – | – | –
CCc1ccc(NC(=O)CC2C(=O)N(c3ccc(Cl)cc3)C(=O)N2C2CCCC2)cc1 (stereo unspecified) | – | – | 89µM | ? | – | –
COc1ccc(/C=N\NC(=O)c2cc(O)c(O)c(O)c2)cc1COc1ccc(C(=O)OCC(C)C)cc1 | ? | 1.4µM | – | – | – | –
COc1cc(S(=O)(=O)NCCc2c(C)[nH]c3ccccc23)c(C)cc1C | – | – | ? | – | – | –
O=C(CNC(=O)c1cccs1)NCC(=O)OCc1ccccc1Cl | – | – | – | – | – | 3.16µM
CCOc1ccc(-n2c(=O)c3c4c(sc3n(Cc3cccc(Cl)c3)c2=O)CCCC4)cc1 | – | – | – | – | – | –
Cc1cc(NC(=O)/C(C#N)=C/c2ccc(-c3cccc(C(F)(F)F)c3)o2)n(-c2ccccc2)n1 | – | – | – | – | – | –
COc1ccc(-c2csc(NC(=S)NC(=O)c3cccs3)n2)cc1Br | – | – | – | – | – | –
CN(Cc1ccco1)c1ccnc(-c2cccnc2)n1 | · | · | · | 25µM | · | –
COc1ccc(OC)c(C2CC(=O)N3CN(c4cccc(Cl)c4)CSC3=C2C#N)c1 (stereo unspecified) | – | – | – | – | – | 25µM
COc1ccc(-c2cn3nc(N4CCCC(C(=O)Nc5cccc(OC)c5)C4)sc3n2)cc1 (stereo unspecified) | – | – | – | – | – | –
SMILES | POLH inh | POLB inh | POLI inh | POLK inh | GLS inh | KAT2A inh
O=C(OCC(=O)N1N=C(c2ccc(Cl)cc2)CC1c1ccco1)c1cncc(Br)c1 (stereo unspecified) | 45µM | · | ? | ? | – | –
COc1ccc(C(=O)NCCn2cc(SCc3cccc(F)c3)c3ccccc32)cc1OC | – | – | – | – | – | –
C/C=C/c1ccc(OCC(=O)OCC)c(OC)c1 | – | – | – | – | – | –
COc1ccc(N(CC(=O)Nc2cc(OC)cc(OC)c2)S(=O)(=O)c2c(C)noc2C)cc1 | – | – | 89µM | – | – | –
C#CCOCCOCCOCCNc1nc(N2CCN(C(=O)CCCCCCCCCCNC(=O)[C@H](CCCCN)n3cc(C[C@@H](C)CC)nn3)CC2)nc(N2CCN(C(=O)CCCCCCCCCCNC(=O)[C@@H]([C@H](C)O)n3cc(C)nn3)CC2)n1 | 79µM | · | – | – | ? | –
Cc1ccc(NC(=O)Cn2c(CCC(=O)O)ccc2-c2cccs2)cc1 | 79µM | ? | – | – | – | –
CCc1ccc(NCc2cc3cc4c(cc3n(CC(=O)Nc3ccccc3C)c2=O)OCCO4)cc1 | – | – | ? | – | 11.2µM | –
Cc1ccc2nc(-c3ccc(NC(=O)CSc4nc(N)cc(=O)[nH]4)cc3)sc2c1 | – | – | – | – | – | –
COc1ccc(-c2nc3ccc(C4=C(C)CC(=O)NN4)cc3[nH]2)cc1 | · | · | · | –[19.4 µM] | 32µM | ·
COc1ccc(C(=O)C[n+]2cccc3cccc(O)c32)cc1 | · | · | – | – | · | ·
Cc1ccc(NC(=O)N2CCC(CN3CCCC3)CC2)c(C)c1 | – | – | – | – | – | –
O=C(COc1ccc(Cl)cc1)Nc1sc2c(c1C(=O)Nc1cccc(Cl)c1)CCCC2 | – | – | – | – | – | ?
Cc1ccc(NC(=O)Nc2ccc(S(N)(=O)=O)cc2)cc1 | – | – | – | – | – | –
CCC(=O)Oc1ccc2c(c1)O/C(=C\c1ccco1)C2=O | ? | ? | ? | ? | – | –
Cc1ccc(C)c2c1NC(C(=O)O)C1CC=CC21 (stereo unspecified) | · | · | 11.2µM | 3.16µM | · | ·
Cc1ccc(OCC(=O)Nc2ccc3nc(SCC(=O)N4CCCC4)sc3c2)cc1 | – | – | – | – | – | –
CC1=NN(c2ccccc2)C(=O)C1C(=O)c1cc([N+](=O)[O-])cc([N+](=O)[O-])c1 (stereo unspecified) | – | – | 16µM | – | – | –
O=C(CSc1nc(O)cc(=O)[nH]1)Nc1ccc2c(c1)CCC2 | – | ? | 15.8µM | 79.4µM | – | –
COc1ccc2c(CC(=O)N3CCN(S(=O)(=O)c4cccs4)CC3)coc2c1 | – | – | – | – | – | –
Cc1ccc(Nc2nc(Nc3ccc(Cl)cc3)nc(N3CCOCC3)n2)cc1 | · | · | – | – | · | ·
COc1ccc(-c2noc(-c3ccc(N4CCC(C)CC4)c([N+](=O)[O-])c3)n2)cc1OC | – | 79µM | – | ? | – | –
COc1cc(NC(=O)CN2C(=O)c3ccccc3C2=O)c(C(=O)O)cc1OC | – | – | 89.1µM | ? | – | –
CC1CCN(CC(=O)Nc2ccc(S(=O)(=O)N3CCC(C)CC3)cc2)CC1 | – | – | – | – | – | –
O=C1c2ccccc2C(=O)c2[nH]c(=O)[nH]c21 | 32µM | 50µM | 14µM | ? | – | –
CC(=O)Nc1ccc(C(=O)OCC(=O)N2CCCC2=O)cc1 | – | · | – | – | – | –
O=C(Nc1ccc(Cl)cn1)c1cnn2c1NC(=C1CC1)C=C2C(F)F | · | · | – | – | · | ·

Source: PubChem BioAssay
